Compounds without any hit were thinned out: in the full panel of roughly 83,000, 20% have a hit.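 Single-dose data. Exposure time 48 hours. Values below 10 considered active.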 Calls of active or inactive are those of the source.
Legend:
Assay in all cases: NCI-60 one-dose screen, 48 h (100 = growth as untreated, 0 = no growth, -100 = all killed)
Conditions in all cases: 10 µM unless noted
[1] = tested on: HCT-15 colon
[2] = tested on: HT29 colon
[3] = tested on: SNB-75 CNS
[4] = tested on: SNB-19 CNS
[5] = tested on: U251 CNS
[6] = tested on: PC-3 prostate
[7] = tested on: SK-MEL-5 melanoma
[8] = tested on: UACC-62 melanoma
[9] = tested on: LOX IMVI melanoma
[10] = tested on: SK-MEL-28 melanoma

Measured: growth

NC1=C(c2nn[nH]n2)C(c2ccccc2Cl)c2ccc3ccccc3c2O1 (stereo not given)
inactive: [1] 46.8% | [2] 132% | [3] 56.7% | [4] 79.2% | [5] 77.8% | [6] 57.5% | [7] 58% | [8] 71.2% | [9] 77.8% | [10] 75.6%

COc1cc(C(=O)c2cnc(-c3c[nH]c4cccc(C)c34)[nH]2)cc(OC)c1OC
inactive: [1] 12% | [3] 20.3% | [4] 37.9% | [5] 17.7% | [6] 19.4% | [8] 32.6% | [9] 24.9% | [10] 59.3%
active: [2] 6.72% | [7] -30.7%

COc1ccc(CNC(=O)C(=O)[C@H](Cc2ccccc2)NC(=O)c2[nH]c3ccccc3c(=O)c2C)cc1
inactive: [1] 103% | [2] 108% | [3] 87.4% | [4] 100% | [5] 100% | [6] 95.1% | [7] 100% | [8] 95.6% | [9] 102% | [10] 103%

O=C(Cc1ccc(F)c(Cl)c1)Nc1cc(C2(C(F)(F)F)CC2)nn1Cc1ccccc1
inactive: [1] 93.9% | [2] 18% | [5] 24.3% | [6] 86.8% | [7] 83.6% | [8] 65.9% | [9] 86.3% | [10] 98%
active: [3] -21.6% | [4] 9.43%

COc1c(B(O)O)cc(C)cc1-c1nc2ccc3[nH]ncc3c2c2c1CCCC2
active: [3] -34.4%
inactive: [1] 21.6% | [2] 38.6% | [4] 74% | [5] 60.6% | [6] 61.9% | [7] 80.4% | [8] 69.5% | [9] 30.7% | [10] 93.8%

Nc1cc2c(cc1Br)-c1cc(Cl)ccc1C2=O
inactive: [1] 102% | [2] 102% | [3] 96.8% | [4] 104% | [5] 98.1% | [6] 95.2% | [7] 90.9% | [8] 96.3% | [9] 102% | [10] 106%

COc1ccc(C(=S)N2CCN(c3cccc(C)c3)CC2)cc1OC
inactive: [1] 44.5% | [2] 43.3% | [3] 59.7% | [4] 78.5% | [5] 53.9% | [6] 75.3% | [7] 60.2% | [8] 64% | [9] 55.7% | [10] 75.7%

C#Cc1cccc(NC(=O)Nc2ccccc2NC(=O)CCl)c1
inactive: [4] 19.7% [8.25 µM]
active: [1] -19.8% [8.25 µM] | [2] -15.5% [8.25 µM] | [3] -83.9% [8.25 µM] | [5] -85.2% [8.25 µM] | [6] -29% [8.25 µM] | [7] -94.8% [8.25 µM] | [8] -94.1% [8.25 µM] | [9] -94.4% [8.25 µM] | [10] -10.4% [8.25 µM]

Cc1ccc(-c2nn(C)c(=O)c3noc(-c4ccc(C)cc4)c23)cc1
active: [2] 9.47% | [3] -21.4%
inactive: [1] 32.3% | [4] 32.9% | [5] 27.4% | [6] 26.1% | [7] 21.5% | [8] 38.5% | [9] 44.3% | [10] 70.5%

[O-][n+]1c2ccccc2[n+]([O-])c2c3ccccc3[nH]c21
inactive: [1] 78.7% | [2] 77.3% | [3] 82.6% | [4] 85% | [5] 53.2% | [6] 66.4% | [7] 73.5% | [8] 20.7% | [9] 98.3% | [10] 117%

C[N+]1=C(/C=C/c2ccc(O)c3ncccc23)C(C)(C)c2ccccc21
inactive: [1] 25% | [2] 96.9% | [3] 30.8% | [4] 27.9% | [5] 17.1% | [6] 71.2% | [8] 39.2% | [9] 40.4% | [10] 51.5%
active: [7] 1.13%

CC1Cc2c(ncn3c(-c4ccc(F)cc4)nnc23)N(C)c2ccccc21 (stereo not given)
inactive: [1] 72% | [2] 18.3% | [4] 48.5% | [5] 39.3% | [6] 63% | [7] 96.7% | [8] 73.5% | [9] 12.6% | [10] 85.4%
active: [3] -7.85%

CCOC(=O)c1cn2ncnc(Oc3ccc(NC(=O)NCCN4CCN(C)CC4)c(Cl)c3)c2c1C
inactive: [1] 39.6% | [2] 19.7% | [3] 86.3% | [4] 87.7% | [5] 63.3% | [6] 50.5% | [7] 47.6% | [8] 34% | [9] 66.2% | [10] 13.3%

Reference: PubChem BioAssay (NCI)
